# Laboratory results published in a collection of fitness landscapes (doi:10.1016/j.celrep.2020.107928).
# In all, about 81,000 sequences were measured (“one-hybrid fitness for binding parS DNA”: median about -0.17, highest 2% from about 0.51 on). This is one part of a sample in which the highest values are shown more often than they occur.
# B1: Caulobacter ParB omega fusion; a variant is named by its letters at X, in order, B8GW30 (parent)
# chain: MESVVVGEPGMSEGRRGLGRGLSALLGEVDAAPAQAPGEQLGGSREAPIEILQRNPDQPRRTFREEDLEDLSNSIREKGVLQPILVRPSPDTAGEYQIVAGERAWRAAQRAGLKTVPIMVRELDDLAVLEIGIIENVQRADLNVLEEALSYKVLMEKFERTQENIAQTIGKSXSHVANXMRLLXLPDEVQSYLVSGELTAXHARAIAAAADPVALAKQIIEGGLSVRETEALARKAPNLSAGKSKGGRPPRVKDTDTQALESDLSSVLGLDVSIDHRGSTGTLTITYATLEQLDDLCNRLTRGI
# Variants of: B1
# Experiment: one-hybrid fitness for binding parS DNA (scaled: cognate 1, non-cognate 0); higher = stronger binding
# Conditions: with parS DNA site
# Method in brief: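 On M9-minus-histidine containing 0.1 mM IPTG and 5 mM 3-AT, E. coli USO cells with a HIS3 reporter, site 19 bp from the promoter, grew 48 hours at 37°C to select Caulobacter ParB libraries randomised at four specificity codons. Plasmids from before and after were Illumina-sequenced, with three replicate libraries pooled and variants under 10 reads left out. Fitness is the log change in variant-to-wild-type read ratio, rescaled against cognate and non-cognate.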
row,Variant,one-hybrid fitness for binding parS DNA
1,RYNS,0.872
2,RYDS,0.987
3,RYND,0.213
4,RYDN,0.407
5,RYNH,≤ 0.2
6,EDLC,≤ 0.2
7,ANQD,≤ 0.2
8,TARG,≤ 0.2
9,KMSG,≤ 0.2
10,RYEM,0.275
11,RYEC,0.926
12,RYEF,0.236
13,RYEG,0.901
14,RYEY,0.434
15,RYED,≤ 0.2
16,RYES,0.975
17,RYET,0.772
18,RYEH,≤ 0.2
19,RYEP,≤ 0.2
20,RYEK,≤ 0.2
21,RYEN,0.348
22,PNCQ,≤ 0.2
23,QNHC,≤ 0.2
24,RNEA,0.253
25,CLSL,≤ 0.2
26,SSKF,≤ 0.2

row,Variant,one-hybrid fitness for binding parS DNA
1,VNMC,≤ 0.2
2,RMFC,0.966
3,RMFN,0.459
4,RMAK,≤ 0.2
5,RMAF,0.253
6,RMAC,0.994
7,RMFR,≤ 0.2
8,MTRT,≤ 0.2
9,LSYV,≤ 0.2
10,LACS,≤ 0.2
11,RKDD,≤ 0.2
12,RKNH,≤ 0.2
13,RKNN,0.327
14,RKNS,0.766
15,RKDP,≤ 0.2
16,RKDS,0.886
17,QQTE,≤ 0.2
18,TVLW,≤ 0.2
19,QYWT,≤ 0.2
20,AHYS,≤ 0.2
21,RWFM,≤ 0.2
22,RWAP,≤ 0.2
23,RWAH,≤ 0.2
24,RWFR,≤ 0.2
25,RWAC,0.721
26,RWFC,0.6

row,Variant,one-hybrid fitness for binding parS DNA
1,HYMG,≤ 0.2
2,CCLT,≤ 0.2
3,HCNG,≤ 0.2
4,RVAD,≤ 0.2
5,RVFR,≤ 0.2
6,RVAP,≤ 0.2
7,RVFC,0.972
8,RVAC,0.982
9,RVFF,0.303
10,YKSS,≤ 0.2
11,DLKY,≤ 0.2
12,KPVK,≤ 0.2
13,RTKF,0.734
14,RTVF,≤ 0.2
15,RTDF,≤ 0.2
16,RTRF,0.627
17,RPKF,≤ 0.2
18,RSKF,0.35
19,RTYF,0.259
20,RCKF,0.541
21,RWHR,≤ 0.2
22,RPGM,≤ 0.2
23,VKLS,≤ 0.2
24,EMNC,≤ 0.2
25,QAGG,≤ 0.2
26,VSVK,≤ 0.2

row,Variant,one-hybrid fitness for binding parS DNA
1,LNGG,≤ 0.2
2,RVPS,0.812
3,RVPD,≤ 0.2
4,RVPP,≤ 0.2
5,RVID,≤ 0.2
6,RVIP,≤ 0.2
7,RVIS,0.981
8,PTIM,≤ 0.2
9,CNLM,≤ 0.2
10,LLRY,≤ 0.2
11,EDTE,≤ 0.2
12,RPNG,≤ 0.2
13,RSYG,0.991
14,RCNG,0.966
15,RSYR,≤ 0.2
16,RENG,0.302
17,RSNK,≤ 0.2
18,RSDG,0.84
19,REDG,≤ 0.2
20,RDNG,≤ 0.2
21,RSNG,1
22,RSYF,0.233
23,RSDF,≤ 0.2
